PubChem BioAssay (EPA / NIEHS)
Records with an inconclusive call do not appear. Calls of active or inactive are those of the source. How the source made its calls: active means hit-call score of the fitted dose curve at least 0.9, where 1 is the maximum; inconclusive means response in the unintended direction; inactive means score below 0.9.

Target: Cellular tumor antigen p53 (Homo sapiens) (UniProt P04637)
Sequence (P04637 whole entry, looked up): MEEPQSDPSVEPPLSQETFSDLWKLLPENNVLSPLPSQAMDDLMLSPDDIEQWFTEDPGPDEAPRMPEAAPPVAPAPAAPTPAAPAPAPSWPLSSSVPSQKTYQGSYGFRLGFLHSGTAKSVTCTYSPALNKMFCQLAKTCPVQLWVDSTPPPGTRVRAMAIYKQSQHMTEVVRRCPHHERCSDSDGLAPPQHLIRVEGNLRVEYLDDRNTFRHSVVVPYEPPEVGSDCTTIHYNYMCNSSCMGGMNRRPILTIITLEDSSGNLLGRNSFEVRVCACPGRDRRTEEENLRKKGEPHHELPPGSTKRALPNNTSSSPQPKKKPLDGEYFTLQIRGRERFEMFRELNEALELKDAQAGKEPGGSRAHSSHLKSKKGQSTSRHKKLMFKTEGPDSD
Experiment: TOX21_p53_BLA_p2_ratio: Tox21 HCT-116 p53 Agonism Beta-lactamase Assay, Ratio, Phase 2 (AID 2283592)
How it was run: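 HCT-116 cells with p53-responsive beta-lactamase reporter, 4000 cells/well, preincubated 5 h, then compound in DMSO (217-fold dilution) for 16 h at 37C. CCF4-AM substrate 2 h at room temperature; 460/530 nm emission ratio fitted upward versus DMSO.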
For `COc1ccc(C(=O)Nc2nc3ccccc3c(NCc3ccccc3)c2C#N)cc1`, the AC50 was 60.1 µM (active).
For `CC1=C(C)S(=O)(=O)CCS1(=O)=O`, the outcome was “inactive”.
For `COC(=O)CCCC(=O)OC`, the outcome was “inactive”.
With `CCCCCCC(CCCCCCCCCCC(=O)OCC(COC(C)=O)OC(C)=O)OC(C)=O` (configuration not stated) the outcome was “inactive”.
In the case of `C=CCCCCCCCCCCCC`, the outcome is reported as “inactive”.
For `CC(=O)S[C@H](C(=O)N[C@H]1Cc2ccccc2[C@H]2CCC[C@@H](C(=O)O)N2C1=O)C(C)C`, the outcome was “inactive”.
For `CCCCc1nc2cccnc2n1Cc1ccc(-c2ccccc2-c2nnn[nH]2)cc1`, the outcome was “inactive”.
With `OCC(CO)n1cnc(-c2ccc(F)cc2)c1-c1ccnc(Oc2ccccc2)n1` the outcome was “inactive”.
In the case of `CN(C)CCCN(C)CCCN(C)C`, the outcome is reported as “inactive”.
For `CN(C)C(=O)NC1(c2ccccc2)CCN(CC[C@@]2(c3ccc(F)c(F)c3)CN(C(=O)c3ccccc3)CCO2)CC1`, the outcome was “inactive”.
In the case of `NC(=Nc1ccccc1)Nc1ccccc1`, the outcome is reported as “inactive”.
With `COc1ccc(OC(F)(F)F)cc1CN[C@H]1CCCN[C@H]1c1ccccc1` the outcome was “inactive”.
For `Cc1cc(SC2=C(O)C[C@@](CCc3ccc(N)cc3)(C(C)C)OC2=O)c(C(C)(C)C)cc1CO`, the outcome was “inactive”.
For `CCCCCCCCCC[N+](C)(C)[O-]`, the outcome was “inactive”.

System: not listed separately
Experiment: TOX21_p53_BLA_p3_viability: Viability Assessment in the Tox21 HCT-116 p53 Agonism Beta-lactamase Assay, Phase 3 (AID 2283593);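 further: cells exposed to compound for 16 h before reading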
How it was run: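 Cellular ATP was quantified by CellTiter-Glo luminescence, read after 30 min at room temperature. Beforehand, HCT116 cells (4000/well) received compound 5 h post-seeding, 217-fold diluted from DMSO, then incubated 16 h at 37C.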
With `CCCCC(CC)COP(=O)(OCC(CC)CCCC)OCC(CC)CCCC` (configuration not stated) the outcome was “inactive”.
With `CC(C)(C)c1ccccc1` the outcome was “inactive”.
For `CS(=O)(=O)c1ccc([C@@H](C[C@H]2CCC(=O)C2)C(=O)Nc2cnccn2)cc1Cl`, the outcome was “inactive”.
For `CO[C@@H]1COCC[C@@H]1N[C@@H]1CC[C@@](C(=O)N2CCc3ncc(C(F)(F)F)cc3C2)(C(C)C)C1`, the outcome was “inactive”.
For `OCC(CO)n1cnc(-c2ccc(F)cc2)c1-c1ccnc(Oc2ccccc2)n1`, the outcome was “inactive”.
With `NC(=Nc1ccccc1)Nc1ccccc1` the outcome was “inactive”.
In the case of `COc1ccc(OC(F)(F)F)cc1CN[C@H]1CCCN[C@H]1c1ccccc1`, the outcome is reported as “inactive”.
With `O=[Si]=O` the outcome was “inactive”.
With `CCCCCCCCCC[N+](C)(C)[O-]` the outcome was “inactive”.

Target: Cellular tumor antigen p53 (Homo sapiens) (UniProt P04637)
Experiment: TOX21_p53_BLA_p3_ratio: Tox21 HCT-116 p53 Agonism Beta-lactamase Assay, Ratio, Phase 3 (AID 2283596)
How it was run: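 HCT116 p53-bla cells (4000/well) given compound in DMSO (217-fold dilution) after 5 h, incubated 16 h at 37C. CCF4-AM substrate 2 h at room temperature; 460/530 nm emission ratio, gain fitted against DMSO.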
With `COc1ccc(C(=O)Nc2nc3ccccc3c(NCc3ccccc3)c2C#N)cc1` the outcome was “inactive”.
With `CC1=C(C)S(=O)(=O)CCS1(=O)=O` the outcome was “inactive”.
For `CCCCC(CC)COP(=O)(OCC(CC)CCCC)OCC(CC)CCCC` (configuration not stated), the outcome was “inactive”.
With `COC(=O)CCCC(=O)OC` the outcome was “inactive”.
In the case of `C=CCCCCCCCCCCCC`, the outcome is reported as “inactive”.
For `CC(=O)S[C@H](C(=O)N[C@H]1Cc2ccccc2[C@H]2CCC[C@@H](C(=O)O)N2C1=O)C(C)C`, the outcome was “inactive”.
For `CCCCc1nc2cccnc2n1Cc1ccc(-c2ccccc2-c2nnn[nH]2)cc1`, the outcome was “inactive”.
In the case of `CC(C)(C)c1ccccc1`, the outcome is reported as “inactive”.
For `CC1(C)C(=O)NC(=O)N1CO`, the outcome was “inactive”.
With `CS(=O)(=O)c1ccc([C@@H](C[C@H]2CCC(=O)C2)C(=O)Nc2cnccn2)cc1Cl` the outcome was “inactive”.
For `CN(C)CCCN(C)CCCN(C)C`, the outcome was “inactive”.
For `CN(C)C(=O)NC1(c2ccccc2)CCN(CC[C@@]2(c3ccc(F)c(F)c3)CN(C(=O)c3ccccc3)CCO2)CC1`, the outcome was “inactive”.
In the case of `Cc1cc(SC2=C(O)C[C@@](CCc3ccc(N)cc3)(C(C)C)OC2=O)c(C(C)(C)C)cc1CO`, the outcome is reported as “inactive”.
In the case of `CCCCCCCCCC[N+](C)(C)[O-]`, the outcome is reported as “inactive”.
